Experimental data reported in PubChem BioAssay (NCATS).
Unmarked numbers belong to inactive results. Results filed as inconclusive are left out. Active and inactive are the calls of the source. Unless noted, the call rests on the fitted dose curve; in most records, active means well fitted curve in the direction sought with a large enough effect; inconclusive means small, poorly fitted or top-dose-only effect, or another doubt; inactive means no such curve, though single readings can be large; an effect the other way counts as inactive or inconclusive.

How the values were obtained:
[1] = target: Lysosomal acid glucosylceramidase (Homo sapiens) (UniProt P04062); experiment: Glucocerebrosidase-p2 (AID 348; in the data active means potency below about 10 µM; further: potency means the concentration at half of the fitted maximal effect); conditions: purified GBA, blue fluorogenic substrate, 40 min
Method in brief: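 Normal human glucocerebrosidase (0.2 nM) with blue fluorogenic substrate (80 uM final) in citrate/phosphate pH 5.9 with 10mM sodium taurocholate, 0.01% tween-20; 40 min RT, NaOH/glycine stop; fluorescence Ex 365/Em 440; AC50 from a titration from 0.6 nM upwards.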

[2] = AP1 Signaling Pathway (AID 357; active means well fitted curve in either direction with a large enough effect, not every such curve was filed as active;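 further: ME-180 reporter cells stimulated with EGF at its EC50 level; on the % scale 0 is the no-effect control and ±100 the full control effect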); conditions: ME-180 AP-1-bla reporter, EGF-induced, beta-lactamase ratio, 5 h; at 7.69 µM (top of the series) unless noted
Method in brief: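 Beta-lactamase reporter under AP-1 response element, ME-180 background. Stimulus: EC50 EGF. Compound exposure 5 h, 37 °C. Detection: CCF4, 2.5 h RT, 460/530 nm. Values: AC50 from titration.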

[3] = target: Cytochrome P450 1A2 (Homo sapiens) (UniProt P05177); experiment: p450-cyp1a2 (AID 410; calls by dose curve; further: potency means the concentration at half of the fitted maximal effect;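 on activity change, negative = inhibition: -100% = full effect of reference inhibitor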); conditions: recombinant CYP1A2, luciferin-ME demethylation, luminescence; series mostly up to 57 µM
Method in brief: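 Read-out is luminescence from luciferin produced by CYP1A2 demethylation of Luciferin-ME (100uM, at Km). Detection reagent stopped the 60 min NADPH-dependent reaction; signals were normalized to 57 uM furafylline.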

[4] = NFAT Signaling Pathway (AID 444; active means well fitted curve in either direction with a large enough effect, not every such curve was filed as active;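 further: carbachol stimulus at about its EC50 of 1 µM final; on the % scale 0 is the no-effect control and ±100 the full control effect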); conditions: Jurkat NFAT-bla M1, carbachol, beta-lactamase ratio, 5 h; at 7.69 µM (top of the series) unless noted
Method in brief: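 Jurkat cells with NFAT-driven β-lactamase reporter and co-expressed M1 receptor, stimulated with carbachol (final 1 uM, ~EC50), compound titration, 5 h at 37 °C. CCF4 loaded 1 h at RT; 460/530 nm ratio gave %activity and AC50.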

[5] = Stat Signaling Pathway (AID 446; active means well fitted curve in either direction with a large enough effect, not every such curve was filed as active;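 further: ME-180 cervical cancer cells given 40 pM IL-6 alongside compound; SIE-controlled beta-lactamase reporter measured as 460/530 nm FRET emission ratio; on the % scale 0 is the no-effect control and ±100 the full control effect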); conditions: ME-180 SIE beta-lactamase reporter, IL-6 stimulated, 5 h; at 7.69 µM (top of the series) unless noted
Method in brief: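 FRET read-out (405 nm excitation, 460/530 nm emission) of a beta-lactamase reporter under a STAT-inducible element in ME-180 cervical carcinoma cells. Cells with compound receive 40 pM IL-6 for 5 h. Values are normalised to AC90 stimulation and AC90 JAK-inhibitor controls.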

[6] = target: Glucocorticoid receptor (Homo sapiens) (UniProt P04150); experiment: GR-GFP Redistribution (AID 450;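 active means compounds whose dose series gives a full or clear partial fitted curve of increased nuclear translocation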; further: potency means the concentration at half of the fitted maximal effect); conditions: U2OS GR-GFP nuclear translocation, laser cytometry, 2 h
[7] = target: Glucocorticoid receptor (Homo sapiens) (UniProt P04150); experiment: GR-EFC Redistribution (AID 451; calls by dose curve; further: potency means the concentration at half of the fitted maximal effect); conditions: CHO-K1 GR-EFC translocation, beta-gal luminescence, 2 h
Method in brief: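 CHO-K1 cells expressing nuclear EA and GR-ED fragments of b-gal; compounds titrated up to 46 uM final, 2 h at 37 C. GR nuclear translocation read as complemented b-gal luminescence after 1 h RT detection.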

[8] = target: Mitogen-activated protein kinase 10 (Mus musculus) (UniProt Q61831); experiment: JNK3 AlphaScreen Assay (AID 530; active means well fitted curve in either direction with a large enough effect, not every such curve was filed as active;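 further: kinase came from lysate of stimulated human HepG2 cells; signal reports phosphorylation of biotinylated GST-cJun 1-79 at Ser73 with 10 µM ATP; on the % scale 0 is the no-effect control and ±100 the full control effect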); conditions: JNK3 lysate, c-Jun phosphorylation; series mostly up to 57.1 µM
Method in brief: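 HepG2 lysate (IL-1b/TNFa pre-activated) + biotin-GST-cJun 1-79 + anti-pSer73 cJun; cpd titration, 15 min RT; ATP 10 uM start; Tris pH 7.6, MgCl2, DTT, vanadate; beads in EDTA buffer; AlphaScreen.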

[9] = target: 3',5'-cyclic-AMP phosphodiesterase 4B (Homo sapiens) (UniProt Q07343); experiment: qHTS Assay for Inhibitors of PDE-IV (AID 607; active means well fitted activation curve with a large enough effect in the main read-out, with a control signal flat, not every such curve was filed as active; further: % of control where 0% means no effect); conditions: HEK293 ACTOne CNG channel cells, membrane potential fluorescence; series mostly up to 22.9 µM
Method in brief: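 Cell-based read-out of cAMP via a modified cyclic nucleotide-gated channel and membrane potential dye (535/590 nm) in HEK293 cells expressing PDE4 endogenously. Compounds tested up to 22.9 uM final; 100 uM RO 20-1724 reference.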

[10] = target: Cytochrome P450 3A4 (Homo sapiens) (UniProt P08684); experiment: qHTS Assay for Inhibitors and Substrates of Cytochrome P450 3A4 (AID 884); conditions: recombinant CYP3A4, Luciferin-PPXE luminescence; series mostly up to 57.1 µM; further: potency means the concentration at half of the fitted maximal effect; nearly all actives have a fitted effect of over 50% in size
Method in brief: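 Luminescent readout of luciferin produced by CYP3A4 (20 nM) dealkylation of Luciferin-PPXE, 25 uM (its KM). NADPH-driven reaction ran 60 min at RT after 10 min compound preincubation; data scaled to 57 uM ketoconazole as 100% inhibition.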

[11] = target: Cytochrome P450 3A4 (Homo sapiens) (UniProt P08684); experiment: qHTS Assay for Activators of Cytochrome P450 3A4 (AID 885); conditions: recombinant CYP3A4, Luciferin-PPXE luminescence, 60 min; series mostly up to 57.1 µM; further: nearly all actives have a fitted effect of over 65% in size
Method in brief: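 Luminescent readout of luciferin formed from 25 uM Luciferin-PPXE (KM level) by 20 nM CYP3A4 in 200 mM KPO4, with 60 min NADPH-driven reaction at room temperature after 10 min compound exposure. Ketoconazole (57 uM) defined 100% inhibition.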

[12] = target: Dual specificity protein kinase CLK4 (Homo sapiens) (UniProt Q9HAZ1); experiment: qHTS Assay for Inhibitors of CDC-like Kinase 4 (Kinase-Glo Assay) (AID 1770); conditions: recombinant Clk4, Kinase-Glo ATP depletion luminescence; series mostly up to 66.7 µM; further: nearly all actives have a fitted effect of over 65% in size; further: potency means the concentration at half of the fitted maximal effect
Method in brief: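 Luminescent ATP-depletion read-out (Kinase-Glo) after 4.5 h room-temperature reaction of Clk4 (25 nM final) with RS peptide (100 uM) and ATP (1 uM), pH 7.5 Tris buffer with MgCl2 and DTT.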

[13] = target: Dual specificity protein kinase CLK4 (Homo sapiens) (UniProt Q9HAZ1); experiment: qHTS Assay for Inhibitors of CDC-like Kinase 4 (ADP-Glo Assay) (AID 1771); conditions: recombinant CLK4, ADP-Glo luminescence; series mostly up to 80 µM; further: nearly all actives have a fitted effect of over 70% in size; further: potency means the concentration at half of the fitted maximal effect
Method in brief: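 In this ADP-Glo format, 1 uM ATP and 100 uM RS peptide served as substrates for 25 nM Clk4 in Mg2+/EGTA/DTT/Triton buffer; reactions ran 1 hr at room temperature before luminescent ADP quantification.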

[14] = target: Ubiquitin carboxyl-terminal hydrolase 1 (Homo sapiens) (UniProt O94782); experiment: Inhibitors of USP1/UAF1: Pilot qHTS (AID 504865); conditions: purified USP1/UAF1, Ub-rhodamine cleavage fluorescence; series mostly up to 54.9 µM; further: nearly all actives have a fitted effect of over 35% in size; further: potency means the concentration at half of the fitted maximal effect
Method in brief: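 Deubiquitinase activity followed as kinetic rhodamine fluorescence release from 150 nM Ub-Rho. 1 nM USP1/UAF1 with compound, after 15 min room-temperature preincubation, in HEPES pH 7.8 buffer containing TCEP, EDTA, BSA and Tween-20.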

[15] = Primary qHTS for small molecule stabilizers of the endoplasmic reticulum resident proteome: Secreted ER Calcium Modulated Protein (SERCaMP) assay (AID 1508630); conditions: SH-SY5Y GLuc-SERCaMP (Gaussia luciferase released on ER calcium loss) secretion, thapsigargin, luminescence; series mostly up to 38.4 µM; further: on the % scale 0 is the no-effect control and ±100 the full control effect
Method in brief: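 The SH-SY5Y reporter protocol was run at 3 concentrations up to 38.3 uM (primary) or 11 concentrations (follow-up): 16 h compound, 100 nM thapsigargin for 4 h, then extracellular luciferase luminescence.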

[16] = target: Dual specificity protein kinase CLK4 (Homo sapiens) (UniProt Q9HAZ1); experiment: qHTS Assay for Inhibitors of CDC-like Kinase 4 (ADP-FP Assay) (AID 1795); conditions: Transcreener ADP fluorescence polarization; series mostly up to 50 µM; further: nearly all actives have a fitted effect of over 60% in size; further: potency means the concentration at half of the fitted maximal effect
Method in brief: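 Kinase activity was measured as ADP production using Transcreener orange tracer (4 nM) and ADP antibody (1 ug/mL) fluorescence polarization, with ADP calculated from a calibration curve. The 1 h reaction contained 6.25 nM Clk4, 1 uM ATP and 100 uM RS peptide at pH 7.5 with Mg2+.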

[17] = qHTS Assay for Identification of Small Molecule Agonists for Hypoxia Response Element Signaling Pathway (AID 914; active means well fitted activation curve with a large enough effect in the signal ratio, with a control signal flat, not every such curve was filed as active; the % refers to the signal ratio; further: potency means the concentration at half of the fitted maximal effect; on activation: % of control where 0% means no effect); conditions: ME-180 HRE-bla reporter, beta-lactamase ratio, CoCl2, 17 h; activation: stronger effect = higher value
Method in brief: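 ME-180 cells carrying an HRE-driven beta-lactamase reporter were treated with compounds in a titration series plus an EC50 level of CoCl2 for 17 h at 37 degrees Celsius; CCF4 readout as the 460nm/530nm ratio gave AC50 values.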

Sequence of Cytochrome P450 1A2 (Homo sapiens) (P05177 whole entry, looked up): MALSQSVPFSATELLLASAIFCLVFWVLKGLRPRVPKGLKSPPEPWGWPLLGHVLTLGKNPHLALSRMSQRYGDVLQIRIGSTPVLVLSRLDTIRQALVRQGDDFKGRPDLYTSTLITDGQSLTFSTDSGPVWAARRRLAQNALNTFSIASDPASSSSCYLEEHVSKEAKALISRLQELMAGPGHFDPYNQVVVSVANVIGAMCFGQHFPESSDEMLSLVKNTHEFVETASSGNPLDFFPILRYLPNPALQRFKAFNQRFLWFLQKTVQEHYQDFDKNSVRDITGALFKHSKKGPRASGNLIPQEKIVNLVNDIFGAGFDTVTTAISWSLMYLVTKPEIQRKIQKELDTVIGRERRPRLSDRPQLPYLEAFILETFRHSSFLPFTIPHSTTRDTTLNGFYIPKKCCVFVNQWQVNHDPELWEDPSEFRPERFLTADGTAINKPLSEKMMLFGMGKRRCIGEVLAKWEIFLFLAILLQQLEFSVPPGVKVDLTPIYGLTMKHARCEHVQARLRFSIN
Sequence of Ubiquitin carboxyl-terminal hydrolase 1 (Homo sapiens) (O94782 whole entry, looked up): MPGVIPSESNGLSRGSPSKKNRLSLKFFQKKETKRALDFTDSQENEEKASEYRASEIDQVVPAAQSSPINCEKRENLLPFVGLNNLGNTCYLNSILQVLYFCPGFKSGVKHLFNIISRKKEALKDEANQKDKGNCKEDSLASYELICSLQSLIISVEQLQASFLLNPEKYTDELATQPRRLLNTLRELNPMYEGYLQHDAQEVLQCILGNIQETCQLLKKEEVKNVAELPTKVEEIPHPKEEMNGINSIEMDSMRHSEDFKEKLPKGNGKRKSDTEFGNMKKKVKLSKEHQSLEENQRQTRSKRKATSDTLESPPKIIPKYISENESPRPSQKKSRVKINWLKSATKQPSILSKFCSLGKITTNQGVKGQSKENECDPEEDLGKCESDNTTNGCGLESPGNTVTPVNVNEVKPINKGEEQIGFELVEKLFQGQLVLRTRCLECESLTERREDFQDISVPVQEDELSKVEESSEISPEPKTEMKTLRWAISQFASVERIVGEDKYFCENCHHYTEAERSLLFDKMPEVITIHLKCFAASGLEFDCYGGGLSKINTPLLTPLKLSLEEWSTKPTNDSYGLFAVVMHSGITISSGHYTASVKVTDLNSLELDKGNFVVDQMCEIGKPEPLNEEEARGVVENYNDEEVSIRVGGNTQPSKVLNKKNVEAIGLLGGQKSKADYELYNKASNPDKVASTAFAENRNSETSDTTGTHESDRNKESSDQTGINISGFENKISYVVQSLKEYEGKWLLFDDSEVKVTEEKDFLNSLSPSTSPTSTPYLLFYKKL
Sequence of Glucocorticoid receptor (Homo sapiens) (P04150 whole entry, looked up, the tested form may be a part): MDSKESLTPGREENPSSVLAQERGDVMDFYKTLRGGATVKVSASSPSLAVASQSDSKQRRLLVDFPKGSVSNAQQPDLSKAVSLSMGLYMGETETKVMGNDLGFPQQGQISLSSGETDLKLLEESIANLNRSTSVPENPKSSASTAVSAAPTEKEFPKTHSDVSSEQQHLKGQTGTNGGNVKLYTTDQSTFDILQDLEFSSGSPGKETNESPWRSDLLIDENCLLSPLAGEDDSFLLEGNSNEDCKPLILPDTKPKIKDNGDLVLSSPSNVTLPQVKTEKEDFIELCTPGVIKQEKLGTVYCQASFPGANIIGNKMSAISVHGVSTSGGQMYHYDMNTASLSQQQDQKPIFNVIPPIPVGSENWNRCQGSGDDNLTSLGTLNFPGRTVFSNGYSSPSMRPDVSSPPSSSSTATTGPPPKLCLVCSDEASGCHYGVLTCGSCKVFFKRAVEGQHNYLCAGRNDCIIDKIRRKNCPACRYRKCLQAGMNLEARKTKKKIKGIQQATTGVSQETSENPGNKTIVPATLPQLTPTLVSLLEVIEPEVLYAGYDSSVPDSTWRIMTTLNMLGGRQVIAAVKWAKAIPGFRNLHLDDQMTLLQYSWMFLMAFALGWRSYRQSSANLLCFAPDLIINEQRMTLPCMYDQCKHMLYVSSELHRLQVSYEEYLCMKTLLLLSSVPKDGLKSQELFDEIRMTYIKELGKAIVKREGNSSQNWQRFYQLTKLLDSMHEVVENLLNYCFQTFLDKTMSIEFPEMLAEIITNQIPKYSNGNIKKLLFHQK
Sequence of Cytochrome P450 3A4 (Homo sapiens) (P08684 whole entry, looked up): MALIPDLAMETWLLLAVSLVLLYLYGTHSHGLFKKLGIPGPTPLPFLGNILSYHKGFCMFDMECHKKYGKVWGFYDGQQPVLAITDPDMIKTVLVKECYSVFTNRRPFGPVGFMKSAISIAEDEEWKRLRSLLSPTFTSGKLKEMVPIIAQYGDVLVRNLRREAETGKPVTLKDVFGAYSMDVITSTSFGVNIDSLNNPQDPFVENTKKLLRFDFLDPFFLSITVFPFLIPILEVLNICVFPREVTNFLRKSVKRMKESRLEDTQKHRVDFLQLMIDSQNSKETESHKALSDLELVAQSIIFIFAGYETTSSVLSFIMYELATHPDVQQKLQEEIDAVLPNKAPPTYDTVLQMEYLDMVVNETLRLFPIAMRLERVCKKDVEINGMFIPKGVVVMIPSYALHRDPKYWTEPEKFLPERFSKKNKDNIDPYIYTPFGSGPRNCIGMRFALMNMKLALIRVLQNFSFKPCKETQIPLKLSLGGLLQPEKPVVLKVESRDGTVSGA
Sequence of Lysosomal acid glucosylceramidase (Homo sapiens) (P04062 whole entry, looked up): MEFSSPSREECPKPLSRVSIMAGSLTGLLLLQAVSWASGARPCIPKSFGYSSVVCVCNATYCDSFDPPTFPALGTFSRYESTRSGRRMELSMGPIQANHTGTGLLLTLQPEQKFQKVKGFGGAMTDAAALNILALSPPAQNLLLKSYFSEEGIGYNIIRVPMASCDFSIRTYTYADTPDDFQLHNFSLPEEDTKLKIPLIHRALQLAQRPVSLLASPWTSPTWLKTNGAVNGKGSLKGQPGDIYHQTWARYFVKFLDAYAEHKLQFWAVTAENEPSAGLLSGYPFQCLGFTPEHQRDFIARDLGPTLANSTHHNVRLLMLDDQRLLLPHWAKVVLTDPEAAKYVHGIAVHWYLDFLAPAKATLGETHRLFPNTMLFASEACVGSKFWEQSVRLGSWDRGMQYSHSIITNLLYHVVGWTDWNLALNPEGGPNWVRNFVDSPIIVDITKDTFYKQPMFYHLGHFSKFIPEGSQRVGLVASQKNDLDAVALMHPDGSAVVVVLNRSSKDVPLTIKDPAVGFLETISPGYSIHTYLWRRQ
Sequence of Dual specificity protein kinase CLK4 (Homo sapiens) (Q9HAZ1 whole entry, looked up): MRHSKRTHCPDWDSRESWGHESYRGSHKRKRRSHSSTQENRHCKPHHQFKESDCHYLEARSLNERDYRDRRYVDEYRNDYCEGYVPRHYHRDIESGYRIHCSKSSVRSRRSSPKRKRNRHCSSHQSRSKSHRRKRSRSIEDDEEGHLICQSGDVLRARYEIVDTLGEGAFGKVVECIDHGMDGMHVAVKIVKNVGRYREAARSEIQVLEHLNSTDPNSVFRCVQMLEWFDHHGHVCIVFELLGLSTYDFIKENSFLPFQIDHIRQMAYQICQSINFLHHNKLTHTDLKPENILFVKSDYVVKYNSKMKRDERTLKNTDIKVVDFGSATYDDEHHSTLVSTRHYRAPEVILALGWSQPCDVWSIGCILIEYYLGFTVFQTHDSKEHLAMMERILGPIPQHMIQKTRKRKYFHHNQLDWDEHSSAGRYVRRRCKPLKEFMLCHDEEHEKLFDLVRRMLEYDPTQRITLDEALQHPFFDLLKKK
Sequence of 3',5'-cyclic-AMP phosphodiesterase 4B (Homo sapiens) (Q07343 whole entry, looked up): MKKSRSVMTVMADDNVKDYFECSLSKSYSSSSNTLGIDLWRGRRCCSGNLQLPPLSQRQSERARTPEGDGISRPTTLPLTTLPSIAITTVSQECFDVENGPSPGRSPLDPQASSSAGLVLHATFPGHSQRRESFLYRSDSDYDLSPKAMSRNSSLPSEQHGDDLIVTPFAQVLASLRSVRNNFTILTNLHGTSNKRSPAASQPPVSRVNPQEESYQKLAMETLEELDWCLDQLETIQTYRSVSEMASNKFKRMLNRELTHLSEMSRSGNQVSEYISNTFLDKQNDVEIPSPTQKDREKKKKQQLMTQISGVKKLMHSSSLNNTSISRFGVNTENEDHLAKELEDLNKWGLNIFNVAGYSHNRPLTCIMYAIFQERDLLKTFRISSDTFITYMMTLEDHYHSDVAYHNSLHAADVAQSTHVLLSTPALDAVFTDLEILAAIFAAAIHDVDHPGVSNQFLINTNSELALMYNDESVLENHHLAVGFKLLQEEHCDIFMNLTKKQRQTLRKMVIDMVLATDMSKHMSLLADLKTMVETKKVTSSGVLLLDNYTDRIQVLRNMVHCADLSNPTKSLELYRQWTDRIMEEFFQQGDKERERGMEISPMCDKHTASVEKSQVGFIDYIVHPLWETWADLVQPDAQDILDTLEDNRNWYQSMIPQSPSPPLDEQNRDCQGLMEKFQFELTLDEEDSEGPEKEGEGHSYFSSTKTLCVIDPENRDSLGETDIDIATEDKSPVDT

SMILES | Potency [1] [µM] | activity change, negative = inhibition [2] [%] | Potency [3] | activity change, negative = inhibition [4] [%] | activity, negative = inhibition [5] [%] | Potency [6] [µM] | Potency [7] [µM] | Potency [8] | Potency [9] | Potency [10] | Potency [11] | Potency [12] | Potency [13] | Potency [14] | outcome [15] | Potency [16] | Potency [17] | activation [17] [%]
COc1cccc(-c2cc(NCc3cccnc3)ncn2)c1 | > 11.4 | 12.8 | 0.631 µM (active) | 0.0139 | -7.08 | > 46 | > 46 | inactive | inactive | 3.98 µM (active) | inactive | 14.1 µM (active) | 14.1 µM (active) | inactive | inactive |  |  | 
COc1ccc(CNc2ncncc2-c2c(C)noc2C)c(OC)c1 | > 11.4 | -10.6 | 25.1 µM (active) | 9.48 | 2.92 | > 46 | > 46 | inactive | inactive | 1.26 µM (active) | inactive | inactive | inactive | inactive | inactive |  |  | 
CNc1ccnc(-c2cccc(NS(C)(=O)=O)c2)n1 |  | 13.6 |  | 18.6 | -1.8 | > 46 | > 46 | inactive | inactive |  |  | inactive | inactive | inactive | inactive | inactive |  | 
CN(C)c1ncc2nc(-c3cc(F)cc(F)c3)c(=O)n(CCc3ccccc3)c2n1 |  |  | inactive |  |  | > 9.22 | > 46 |  | inactive |  |  | inactive | inactive | inactive | inactive | inactive | 2.51 µM (active) | 
c1cn(-c2cc(-c3ccc4c(c3)OCO4)ncn2)cn1 |  | 13.6 |  | 13.4 | 6.1 | > 46 |  | inactive | inactive |  |  | 3.16 µM (active) | 2.82 µM (active) | 17.8 µM (active) | inactive | 2 µM (active) |  | 
c1cncc(-c2cc(-n3ccnc3)ncn2)c1 | > 11.4 | -4.01 | 0.1 µM (active) | 4.07 | 14.8 | > 46 | > 46 | inactive | inactive | 1.58 µM (active) | inactive | 0.794 µM (active) | 0.708 µM (active) | inactive | inactive |  |  | 
c1csc(CNc2ncncc2-c2ccoc2)c1 | > 11.4 | -12.1 | 2 µM (active) | 3.52 | -10.5 | > 46 | > 46 | inactive | inactive | 2 µM (active) | inactive | inactive | inactive | inactive | inactive |  |  | 2.26
CNc1nc(-c2cccc(NS(C)(=O)=O)c2)nc2ccccc12 | > 11.4 | -8.82 | 0.398 µM (active) | 6.53 | -10.2 | > 46 | > 46 | inactive | inactive |  | inactive | 14.1 µM (active) | 22.4 µM (active) | inactive | inactive |  |  | 
COc1cccc(Cn2c(=O)c(-c3cccc(C#N)c3)nc3cnc(N4CCOCC4)nc32)c1 |  | 0.3 |  | 0.194 | 18.9 | > 9.22 | > 46 | inactive | inactive |  |  | inactive | inactive | inactive | inactive | inactive |  | 
COCCn1c(=O)c(-c2cc(F)cc(F)c2)nc2cnc(N(C)C)nc21 | > 11.4 | 3.27 | 5.01 µM (active) | -6.48 | -2 | > 9.22 | > 46 | inactive | inactive |  |  | inactive | inactive | inactive | inactive |  |  | 
CN(Cc1ccco1)c1nc(-c2ccoc2)nc2ccccc12 | > 11.4 | -25.1 | 0.398 µM (active) | -18.3 | -4.21 | > 46 | > 46 | inactive |  |  | inactive | inactive | inactive | inactive | inactive |  |  | 
COc1ccccc1-c1cc(NCc2cccs2)ncn1 | > 11.4 | 0.573 | 1.58 µM (active) | 9.61 |  | > 46 |  | inactive | inactive |  | inactive | 14.1 µM (active) | 14.1 µM (active) | inactive | inactive |  |  | 
COc1cccc(Cn2c(=O)c(-c3cccs3)nc3cnc(OCc4ccccc4)nc32)c1 | > 11.4 | 27.9 | 1.58 µM (active) | 3.84 |  | > 9.22 | > 46 | inactive | inactive |  | inactive | inactive | inactive | inactive | inactive |  |  | 
